Screening data from PubChem.
PAFAH2 FP inh: inhibitors of human PAFAH2 | Q99487 | recombinant PAFAH2, FP-rhodamine activity probe, fluorescence polarization | inhibition, % at 3.39 µM | actives 0.99% (n = 340,000) | AID 492956;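 active means inhibition above the mean over all tested compounds plus 3 SD, cut at about 30% in these data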;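 further: inhibitors block probe labeling of enzyme so polarization drops; 0% = enzyme with DMSO and 100% = wells lacking PAFAH2 protein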
ZTA DNA inh: blocks Epstein-Barr virus ZTA, an EBNA-1 counter-screen. P03206. ZTA-DNA binding, fluorescence polarization. inhibition, % at 11 µM. actives 0.15% (n = 320,000). AID 2234; in the data active means inhibition above about 33%
pPAFAH FP inh: pPAFAH (human) enzyme inhibition; AID 463082; Q13093; recombinant pPAFAH, FP-rhodamine probe fluorescence polarization; actives 1.5% (n = 330,000); inhibition, % at 3.39 µM;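 active means inhibition above the mean inhibition across the screen plus 3 SD, cut at about 25% in these data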;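 further: inhibitors block binding of the rhodamine activity-based probe so polarization drops; 0% = enzyme with DMSO and 100% = wells lacking pPAFAH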
EBNA-1 inhibitor: blocks EBNA-1 binding to DNA; inhibition, % at 14.8 µM; actives 0.34% (n = 300,000); EBNA-1 DNA binding, fluorescence polarization; AID 1950; in the data active means inhibition above about 28%
PAFAH1B2 inh: inhibitors of human PAFAH1B2; inhibition, % at 3.39 µM; recombinant PAFAH1B2, FP-rhodamine activity probe, fluorescence polarization; actives 1.2% (n = 340,000); P68402; AID 492953;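 active means inhibition above the mean of all tested compounds plus 3 SD, cut at about 24% in these data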;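 further: 0% = enzyme with DMSO and 100% = wells lacking PAFAH1B2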
Target sequence (P68402 whole entry, looked up): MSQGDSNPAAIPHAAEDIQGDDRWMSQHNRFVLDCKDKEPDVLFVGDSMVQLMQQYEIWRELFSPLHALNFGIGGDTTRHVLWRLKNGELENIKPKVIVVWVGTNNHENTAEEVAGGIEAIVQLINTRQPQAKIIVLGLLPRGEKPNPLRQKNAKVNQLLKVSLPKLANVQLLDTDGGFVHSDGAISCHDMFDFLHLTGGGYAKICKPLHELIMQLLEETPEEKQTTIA
PAFAH1B3 inh: blocks human PAF acetylhydrolase 1B catalytic subunit 3 | inhibition, % at 3.39 µM | Q15102 | actives 0.28% (n = 340,000) | recombinant PAFAH1B3, FP-rhodamine probe, fluorescence polarization | AID 492972;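 active means inhibition above the screen-wide average of all tested compounds plus 3 SD, cut at about 25% in these data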;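 further: 0% = enzyme with DMSO only and 100% = wells lacking PAFAH1B3 protein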
PAFAH1B3 confirm: PAFAH1B3 (human) inhibition, confirmed; shares compounds with PAFAH1B3 inh; recombinant PAFAH1B3, FP-Rh activity-based probe, fluorescence polarization; inhibition, % at 3.39 µM; actives 30% (n = 390); AID 493032;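 active means average inhibition over triplicate runs above the hit cutoff set in the earlier primary screen, cut at about 25% in these data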;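 further: 0% = enzyme with DMSO and 100% = wells lacking PAFAH1B3 protein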
Active calls of the source: *; / = no result shown. Most compounds without a hit are left out; they make up all but 2.9% or so of the library.

SMILES | PAFAH2 FP inh | ZTA DNA inh | pPAFAH FP inh | EBNA-1 inhibitor | PAFAH1B2 inh | PAFAH1B3 inh | PAFAH1B3 confirm
O=c1cc(-c2ccc(O)c(O)c2)oc2c(C3O[C@H](CO)[C@@H](O)[C@H](O)[C@H]3O)c(O)cc(O)c12 (some centres undefined) | -2.8 | 7.3 | 4.2 | 3.1 | 1.6 | 30.1* | 10.9
C/C(=N\NC(=O)c1cccc(F)c1)c1ccc(NC(=O)Cc2ccccc2)cc1 | -0.5 | / | / | / | 4.0 | -6.4 | /
Cc1cc2c(N=O)c(NO)ccc2[nH]1 | 9.2 | -0.8 | 10.1 | -13.5 | 21.2 | 44.2* | 34.9*
Cc1nc(N)sc1-c1csc(Nc2cccc(C(=O)O)c2)n1 | 8.7 | / | / | / | 10.8 | 29.1* | 8.4
O=C1CCCc2cc3c(cc21)CC1(C3)Cc2cc3c(cc2C1)C(=O)CCC3 | -1.6 | 14.8 | 5.2 | 9.6 | 0.2 | 6.7 | /
CC(C)C(=O)NNC(=O)c1csc(CS(=O)(=O)c2ccc(Cl)cc2)n1 | -2.3 | -6.2 | 4.7 | -7.1 | 2.4 | 1.7 | /
Cc1cn2c(N)c(C=C3C=C(Cl)C(=O)C(Cl)=C3)c(=O)nc2s1 | 6.2 | / | / | / | 8.8 | 35.4* | 22.9
CN(Cc1ccccc1)Cc1nc2scc(-c3ccccc3)c2c(=O)[nH]1 | 2.5 | -2.1 | 3.7 | -6.8 | 7.0 | 5.2 | /
O=S(=O)(Nc1c(S(=O)(=O)c2ccccc2)c2nc3ccccc3nc2n1C1CCCCC1)c1ccccc1 | 10.2 | -4.3 | 20.1 | -0.8 | 21.4 | 59.7* | 9.0
Cc1ccc(S(=O)(=O)Nc2cccc(C(=O)NCC(C)(C)N3CCOCC3)c2)cc1F | 1.1 | 6.2 | 5.5 | -6.1 | 2.6 | 7.8 | /
CN(C(=O)COC(=O)c1cccnc1Cl)C1CCCCC1 | 16.0 | / | 4.2 | / | 3.9 | 3.2 | /
CC1=NN(c2nc(-c3ccc(C)cc3)cs2)C(=O)C1N=Nc1cccc(O)c1 (centres undefined) | 18.4 | 12.3 | 20.4 | 15.2 | 9.7 | 26.4* | 15.2
COc1cc(/C=N/Nc2ccc(S(N)(=O)=O)cc2[N+](=O)[O-])cc(OC)c1O | 5.8 | 0.4 | 12.0 | -5.0 | 0.4 | 10.2 | /
Cc1ccc(C(=O)N/N=C/c2ccc3c(c2)OCO3)o1 | -3.2 | 14.3 | 2.1 | 13.3 | 2.0 | -1.0 | /
O=C(O)c1ccccc1Nc1ccc([N+](=O)[O-])cc1C(=O)O | 1.2 | 4.2 | 1.4 | 3.8 | 1.5 | 43.1* | 11.2
O=C(COC(=O)c1ccc2ccccc2n1)NCc1ccccc1 | -5.6 | -11.3 | 19.6 | -3.2 | 4.0 | 47.1* | 5.5
CCOC(=O)c1ccccc1NC(=O)COC(=O)C1=COCCO1 | 5.0 | -6.2 | 1.2 | -27.7 | 0.8 | -0.8 | /
S=C(Nc1ccc2nsnc2c1)N1CCCCC1 | 14.7 | -3.0 | 1.5 | 8.2 | 12.0 | 51.0* | 8.9
